23 molecules from PubChem BioAssay (EPA / NIEHS) can be followed below.

Activity calls are given as the source filed them. How the source made its calls: active means hit-call score of the fitted dose curve at least 0.9, where 1 is the maximum; inactive means score below 0.9.

Common to all, as to settings: mRNA level, 48 h; actives raise or lower the signal
Read-out in one assay: CYP4A11 (gene 1579)
In words: LTEA_HepaRG_CYP4A11: Life Technologies and Expression Analysis (LTEA) Assay for CYP4A11 using HepaRG (AID 2283486). An outline of the steps: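 Differentiated HepaRG cells, 48 h after plating, exposed in duplicate for 48 h to 8 half-log concentrations up to 100 uM in 0.5% DMSO in serum-free induction medium. CYP4A11 mRNA measured by TaqMan qRT-PCR, normalized to ACTB, GAPDH and POLR2A.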

Read-out in assay [1]: Cytochrome P450 3A4 (Homo sapiens) (UniProt P08684)
The experiment in a line: LTEA_HepaRG_CYP3A4: Life Technologies and Expression Analysis (LTEA) Assay for CYP3A4 using HepaRG (AID 2283487). An outline of the steps:
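Differentiated HepaRG cells, plated 48 h, then dosed 48 h in serum-free induction medium with 0.5% DMSO, 8 half-log concentrations up to 100 uM, duplicate. CYP3A4 mRNA by qRT-PCR, normalized to ACTB/GAPDH/POLR2A; bidirectional fit versus DMSO.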

Read-out in assay [2]: DNA damage-inducible transcript 3 (DDIT3), DDIT3 (gene 1649)
In words: LTEA_HepaRG_DDIT3: Life Technologies and Expression Analysis (LTEA) Assay for DNA damage-inducible transcript 3 (DDIT3) using HepaRG (AID 2283488). An outline of the steps:
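DDIT3 transcript was quantified by qRT-PCR with ACTB/GAPDH/POLR2A normalization after 48 h chemical treatment of differentiated HepaRG cells in 0.5% DMSO. Dosing was eight-point, half-log, top 100 uM, duplicate wells. Curves fitted bidirectionally versus DMSO.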

Read-out in assay [3]: Pro-epidermal growth factor (Homo sapiens) (UniProt P01133)
The experiment in a line: LTEA_HepaRG_EGF: Life Technologies and Expression Analysis (LTEA) Assay for Epidermal growth factor (EGF) using HepaRG (AID 2283489). An outline of the steps: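 HepaRG cells (~100,000/well, 48 h pre-culture) exposed in duplicate for 48 h in serum-free induction medium to 8 half-log concentrations up to 100 uM in 0.5% DMSO. EGF mRNA by qRT-PCR, normalized to ACTB/GAPDH/POLR2A; bidirectional fit versus DMSO.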

Read-out in assay [4]: Early growth response protein 1 (EGR1) transcription factor, EGR1 (gene 1958)
The experiment in a line: LTEA_HepaRG_EGR1: Life Technologies and Expression Analysis (LTEA) Assay for Early growth response protein 1 (EGR1) transcription factor using HepaRG (AID 2283490). An outline of the steps: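 EGR1 transcript levels quantified by qRT-PCR (Fluidigm arrays) against three housekeeping genes after 48 h chemical exposure of HepaRG cells. Eight-point half-log series topping at 100 uM, 0.5% DMSO vehicle, analyzed for gain or loss.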

Read-out in assay [5]: Ezrin (EZR), EZR (gene 7430)
In words: LTEA_HepaRG_EZR: Life Technologies and Expression Analysis (LTEA) Assay for Ezrin (EZR) using HepaRG (AID 2283491). An outline of the steps: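 EZR transcript levels came from Fluidigm qRT-PCR and were normalized to three housekeeping genes after 48 h chemical exposure of HepaRG cells. Dosing used an 8-point half-log series with a 100 uM top concentration in 0.5% DMSO, tested in duplicate; both directions were fitted versus vehicle.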

Read-out in assay [6]: Cytochrome P450 3A7 (Homo sapiens) (UniProt P24462)
The experiment in a line: LTEA_HepaRG_CYP3A7: Life Technologies and Expression Analysis (LTEA) Assay for CYP3A7 using HepaRG (AID 2283492). The procedure, abridged: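 Differentiated HepaRG cells in serum-free induction medium exposed 48 h in duplicate to 8-point half-log series from 100 uM top in 0.5% DMSO. CYP3A7 mRNA by qRT-PCR, normalized to ACTB/GAPDH/POLR2A, bidirectional fit versus DMSO.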

Read-out in the next assay: CYP3A5 (gene 1577)
The experiment in a line: LTEA_HepaRG_CYP3A5: Life Technologies and Expression Analysis (LTEA) Assay for CYP3A5 using HepaRG (AID 2283493). The procedure, abridged:
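mRNA levels were quantified by qRT-PCR on Fluidigm arrays and normalized to three housekeeping genes. Differentiated HepaRG cells received 48 h exposure (top 100 uM, half-log steps, 0.5% DMSO vehicle, duplicate); bidirectional fitting versus DMSO.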

Read-out in assay [7]: Cytochrome P450 4A22 (Homo sapiens) (UniProt Q5TCH4)
The experiment in a line: LTEA_HepaRG_CYP4A22: Life Technologies and Expression Analysis (LTEA) Assay for Cytochrome P450 4A22 (CYP4A22) using HepaRG (AID 2283495). The procedure, abridged: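 Differentiated HepaRG cells in serum-free induction medium exposed 48 h in duplicate to eight half-log concentrations up to 100 uM in 0.5% DMSO. CYP4A22 mRNA quantified by TaqMan qRT-PCR, normalized to ACTB, GAPDH and POLR2A; bidirectional fit versus DMSO.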

Read-out in assay [8]: Fatty Acid-Binding Protein 1 (FABP1), FABP1 (gene 2168)
In words: LTEA_HepaRG_FABP1: Life Technologies and Expression Analysis (LTEA) Assay for Fatty Acid-Binding Protein 1 (FABP1) using HepaRG (AID 2283494). An outline of the steps:
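FABP1 expression by TaqMan qRT-PCR, normalised to three housekeeping genes, in HepaRG cells after 48 h chemical treatment. Eight-point half-log series topping at 100 uM in 0.5% DMSO, duplicates; gain or loss fitted relative to vehicle.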

Sequence of Cytochrome P450 3A7 (Homo sapiens) (P24462 whole entry, looked up): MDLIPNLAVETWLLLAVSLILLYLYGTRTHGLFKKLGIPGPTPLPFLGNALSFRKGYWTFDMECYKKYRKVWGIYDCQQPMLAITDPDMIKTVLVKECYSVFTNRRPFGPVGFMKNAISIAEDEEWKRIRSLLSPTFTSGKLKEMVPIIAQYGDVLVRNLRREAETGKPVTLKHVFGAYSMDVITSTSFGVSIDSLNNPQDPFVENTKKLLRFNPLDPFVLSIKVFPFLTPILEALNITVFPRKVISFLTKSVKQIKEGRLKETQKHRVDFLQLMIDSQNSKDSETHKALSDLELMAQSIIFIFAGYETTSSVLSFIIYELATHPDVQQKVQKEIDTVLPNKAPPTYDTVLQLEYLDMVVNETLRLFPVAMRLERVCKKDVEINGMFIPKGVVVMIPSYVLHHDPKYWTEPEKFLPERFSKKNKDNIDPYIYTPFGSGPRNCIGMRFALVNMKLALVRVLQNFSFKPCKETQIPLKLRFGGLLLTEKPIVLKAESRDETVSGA
Sequence of Cytochrome P450 3A4 (Homo sapiens) (P08684 whole entry, looked up): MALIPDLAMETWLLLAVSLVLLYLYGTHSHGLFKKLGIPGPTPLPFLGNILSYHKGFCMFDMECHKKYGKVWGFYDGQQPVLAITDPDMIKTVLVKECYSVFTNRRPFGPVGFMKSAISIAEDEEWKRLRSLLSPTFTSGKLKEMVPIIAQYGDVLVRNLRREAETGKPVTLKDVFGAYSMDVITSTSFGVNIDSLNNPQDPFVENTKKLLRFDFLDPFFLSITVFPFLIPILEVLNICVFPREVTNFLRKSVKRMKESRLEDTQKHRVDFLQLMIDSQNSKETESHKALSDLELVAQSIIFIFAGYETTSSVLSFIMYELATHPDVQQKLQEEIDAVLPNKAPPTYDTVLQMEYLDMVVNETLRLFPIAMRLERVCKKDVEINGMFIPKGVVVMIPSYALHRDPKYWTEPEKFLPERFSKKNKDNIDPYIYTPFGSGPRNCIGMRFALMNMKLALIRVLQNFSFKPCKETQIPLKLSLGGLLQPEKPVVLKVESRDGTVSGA

For the molecule `CC(=O)C(C)=CC1C(C)=CCCC1(C)C` (stereo not given), the molecule was called inactive (with CYP4A11 (gene 1579); in assay [1]; in [2]; in [3]; in assay [4]; in assay [5]). The result (in assay [6]; with CYP3A5 (gene 1577); in assay [7]) was inactive.
With `NCCO`, the molecule was called inactive (with CYP4A11 (gene 1579); in assay [1]; in assay [2]; in [3]; in assay [4]; in assay [5]). Further, the molecule was called inactive (in assay [6]; with CYP3A5 (gene 1577); in [7]).
For the molecule `CC1(C)CC(N=C=O)CC(C)(CN=C=O)C1` (stereo not given), the outcome (with CYP4A11 (gene 1579); in assay [1]; in [2]; in assay [3]; in [4]; in [5]) was inactive. The outcome (in assay [6]; with CYP3A5 (gene 1577); in [7]) was inactive.
As usually defined, the AC50 is the midpoint of the concentration-response curve, whichever way the signal moves. On to `O=C(N[C@@H](Cc1ccccc1)[C@@H](O)C(=O)N1C[C@@H](O)[C@@H](O)C1)c1cc2cc(Cl)ccc2[nH]1`, for which the AC50 with CYP4A11 (gene 1579) is 89.9 µM (active); in [2], 73.1 µM (active); in assay [5], 9.92 µM (active); in assay [6], 12.6 µM (active); in assay [7], 14.3 µM (active). Further, the outcome (in [1]; in assay [3]; in [4]; in the assay with CYP3A5 (gene 1577)) was inactive.
For the molecule `OC[C@@H](O)[C@@H](O)[C@H](O)[C@H](O)CO`, the call (with CYP4A11 (gene 1579); in assay [1]; in [2]; in [3]; in assay [4]; in assay [5]) was inactive. For the same molecule, the molecule was called inactive (in assay [6]; with CYP3A5 (gene 1577); in assay [7]).
For the molecule `Cc1ccc(C)c(O)c1C`, the result (with CYP4A11 (gene 1579); in assay [1]; in assay [2]; in assay [3]; in [4]; in [5]) was inactive. For the same molecule, the molecule was classed as inactive (in assay [6]; in the assay with CYP3A5 (gene 1577); in assay [7]).
In the case of `CN[C@H]1CC[C@@H](c2ccc(Cl)c(Cl)c2)c2ccc(S(N)(=O)=O)cc21`, the half-maximal activity concentration (AC50) in the assay with CYP4A11 (gene 1579) is 21.4 µM (active); in assay [1], 89.2 µM (active); in [2], 63 µM (active); in [4], 83 µM (active); in [7], 15.8 µM (active). In addition, the molecule was called inactive (in assay [3]; in assay [5]; in [6]; with CYP3A5 (gene 1577)).
For the molecule `C1CCC(SSC2CCCCC2)CC1`, the result (in the assay with CYP4A11 (gene 1579); in assay [1]; in [2]; in [3]; in assay [4]; in assay [5]) was inactive. Moreover, the outcome (in assay [6]; in the assay with CYP3A5 (gene 1577); in assay [7]) was inactive.
As to `C[C@]12C=CC(=O)C=C1CC[C@@H]1[C@@H]2C(=O)C[C@@]2(C)[C@H]1CC[C@]2(O)C(=O)CO`, the result in assay [2], in assay [3], in [4], in assay [5] and in assay [8] was inactive.
For `c1cc(-c2ccncc2)ccn1`, the molecule was called inactive (with CYP4A11 (gene 1579); in assay [1]; in assay [2]; in assay [3]; in assay [4]; in [5]). The molecule was classed as inactive (in the assay with CYP3A5 (gene 1577); in assay [7]). Moreover, in assay [6], the concentration at half-maximal activity (AC50) is 50 µM (active).
With `Nc1ccc(S(=O)(=O)c2ccc(N)cc2)cc1`, the outcome (with CYP4A11 (gene 1579); in assay [1]; in assay [2]; in assay [4]; in assay [5]; in assay [6]) was inactive. Further, the molecule was classed as inactive (with CYP3A5 (gene 1577); in assay [8]).
On to `Nc1ccccc1N`, for which the half-maximal activity concentration (AC50) with CYP4A11 (gene 1579) is 66.5 µM (active); in assay [4], 30 µM (active); in the assay with CYP3A5 (gene 1577), 51.3 µM (active); in assay [8] it was 72.6 µM (active). In addition, the molecule was classed as inactive in assay [2], in assay [3] and in assay [5].
With `CN1CCCC1=O`, the result (with CYP4A11 (gene 1579); in assay [1]; in [2]; in assay [3]; in assay [4]; in assay [5]) was inactive. For the same molecule, the call (in [6]; with CYP3A5 (gene 1577); in assay [7]) was inactive.
`Nc1ccc2c(c1)C(=O)c1ccccc1C2=O`: the AC50 in the assay with CYP4A11 (gene 1579) was 29 µM (active); in assay [2], 20.9 µM (active); in assay [3] it was 6.13 µM (active); in assay [4], 10.4 µM (active); in the assay with CYP3A5 (gene 1577) it was 1.6 µM (active); in assay [7], 31 µM (active). Further, the molecule was called inactive in [1], in [5] and in [6].
For the molecule `Cc1ccc(C)c(C)c1`, the outcome (with CYP4A11 (gene 1579); in [1]; in assay [2]; in assay [3]; in [4]; in assay [5]) was inactive. The outcome (in assay [6]; with CYP3A5 (gene 1577); in assay [7]) was inactive.
In the case of `Cc1ccccc1Cl`, the outcome (with CYP4A11 (gene 1579); in assay [1]; in assay [2]; in [3]; in assay [4]; in assay [5]) was inactive. For the same molecule, the molecule was classed as inactive (in assay [6]; with CYP3A5 (gene 1577); in [7]).
`COc1ccc(C)cc1N`: the result (with CYP4A11 (gene 1579); in assay [1]; in [2]; in [3]; in assay [4]; in [5]) was inactive. Also, the result (in assay [6]; with CYP3A5 (gene 1577); in assay [7]) was inactive.
As to `CCCCN(CCCC)CCCC`, the molecule was called inactive (with CYP4A11 (gene 1579); in assay [1]; in assay [2]; in assay [3]; in assay [4]; in assay [5]). For the same molecule, the molecule was classed as inactive (in assay [6]; in the assay with CYP3A5 (gene 1577); in assay [7]).
Regarding `CC(C)(C)c1cc(O)c(C(C)(C)C)cc1O`, the AC50 in assay [2] was 50 µM (active); in assay [4], 50 µM (active); in [8] it was 94.3 µM (active). For the same molecule, the call in assay [3] and in assay [5] was inactive.
With `O=c1c(O)c(-c2ccc(O)c(O)c2)oc2cc(O)cc(O)c12`, the AC50 in the assay with CYP4A11 (gene 1579) is 50 µM (active). In addition, the result (in assay [1]; in assay [2]; in assay [3]; in [4]; in assay [5]; in the assay with CYP3A5 (gene 1577)) was inactive. For the same molecule, the molecule was called inactive in [7].
With `CCOC(=O)C(C)(C)Oc1ccc(Cl)cc1`, the AC50 in the assay with CYP4A11 (gene 1579) was 27.6 µM (active); in assay [7], 25.7 µM (active). Further, the molecule was called inactive (in assay [2]; in assay [3]; in assay [4]; in [5]; in assay [6]; with CYP3A5 (gene 1577)). The outcome in [8] was inactive.
`COCCOCCOC`: the molecule was classed as inactive (with CYP4A11 (gene 1579); in [1]; in [4]; in assay [5]; in assay [6]; with CYP3A5 (gene 1577)). Besides, the result in assay [7] was inactive. For the same molecule, the AC50 in assay [2] was 1.38 µM (active); in assay [3] it was 1.09 µM (active).
`O=C(O)Cc1ccccc1Nc1c(Cl)cccc1Cl`: the molecule was called inactive (with CYP4A11 (gene 1579); in [2]; in [3]; in [4]; in assay [5]; in assay [6]). Moreover, the outcome (in the assay with CYP3A5 (gene 1577); in [8]) was inactive. Further, the concentration at half-maximal activity (AC50) in assay [7] was 9.92 µM (active).
